Only some compounds are listed: those with a hit (about 18% of all), similar ones and a draw of the others.
DT40 TDP1 CPT = DT40-hTDP1 cell growth loss with CPT. chicken DT40 Tdp1-/-;hTDP1 cells + 20 nM CPT, ATP luminescence, 48 h. Potency, µM (titrated, usually from 46.2 µM), inactives show top-dose activity change, negative = growth inhibition, most hits filed as inhibitors. hit rate 12% among 420,000. AID 686979; note: nearly all actives have a fitted effect of over 55% in size
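Chicken DT40 Tdp1-/- cells complemented with human TDP1, 400 cells/well, exposed to compounds plus 20 nM camptothecin for at least 48 h at 37 C; viability read as ATP content by CellTiter-Glo luminescence.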
VDR inh = inhibitors of human vitamin D receptor. VDR-SRC2-3 peptide fluorescence polarization, 2 h. Potency, µM, for inactives: max response, negative = inhibition, usual class: inhibitors. hit rate 0.93% among 400,000. AID 504847
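Compounds are added to VDR with labelled SRC2-3 coactivator peptide and held 2 h at room temperature. Inhibition of the VDR–peptide interaction is then read as a change in fluorescence polarization.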
PLK1 PBD block = PLK1 (human) polo-box domain binding inhibition | AID 720504 | Plk1 PBD binding of FITC phosphopeptide, fluorescence polarization | hit rate 2.8% among 360,000 | Potency, µM, for inactives: max response, negative = inhibition, hits mostly inhibitors; note: series mostly up to about 57 µM; nearly all actives have a fitted effect of over 65% in size
GCN5L2 inh = blocks human GCN5L2 histone acetyltransferase; hit rate 0.21% among 390,000; GCN5L2 HAT assay, ThioGlo1 CoA-SH fluorescence; Potency, µM (titrated, usually from 58.9 µM), for inactives: top-dose activity change, negative = inhibition, actives largely listed as inhibitors; Q92830
Target sequence (Q92830 whole entry, looked up): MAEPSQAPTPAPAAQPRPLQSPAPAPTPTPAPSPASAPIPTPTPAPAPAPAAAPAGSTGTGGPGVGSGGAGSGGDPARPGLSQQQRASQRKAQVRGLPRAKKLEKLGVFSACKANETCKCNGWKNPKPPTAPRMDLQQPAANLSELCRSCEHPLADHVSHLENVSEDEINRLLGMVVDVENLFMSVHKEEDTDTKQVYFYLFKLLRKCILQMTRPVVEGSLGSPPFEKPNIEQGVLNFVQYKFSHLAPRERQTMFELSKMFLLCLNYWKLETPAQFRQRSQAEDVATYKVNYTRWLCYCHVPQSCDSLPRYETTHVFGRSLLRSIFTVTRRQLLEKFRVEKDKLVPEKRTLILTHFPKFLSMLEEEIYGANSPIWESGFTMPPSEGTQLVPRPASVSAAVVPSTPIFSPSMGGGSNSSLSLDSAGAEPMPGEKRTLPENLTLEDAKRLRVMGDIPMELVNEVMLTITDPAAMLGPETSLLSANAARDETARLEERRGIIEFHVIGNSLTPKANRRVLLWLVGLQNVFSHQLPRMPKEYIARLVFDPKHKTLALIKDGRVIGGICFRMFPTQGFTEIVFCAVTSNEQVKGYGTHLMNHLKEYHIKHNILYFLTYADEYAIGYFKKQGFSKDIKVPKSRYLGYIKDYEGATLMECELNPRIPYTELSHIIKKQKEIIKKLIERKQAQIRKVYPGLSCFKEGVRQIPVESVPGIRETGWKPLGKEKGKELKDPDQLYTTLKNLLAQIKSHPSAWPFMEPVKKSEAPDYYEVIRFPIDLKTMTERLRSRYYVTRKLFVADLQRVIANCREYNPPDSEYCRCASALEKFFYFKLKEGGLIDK
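Titration-based screen in which CoA formation is detected via maleimide probe ThioGlo1 (50uM) turning fluorescent on thiol reaction; substrates H3(1-25) 75uM and acetyl-CoA 70uM, GCN5L2 20nM, 20 min incubation at room temperature.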
DT40 TDP1 no CPT = qHTS for Inhibitors of human tyrosyl-DNA phosphodiesterase 1 (TDP1): qHTS in cells in absence of CPT. DT40 Tdp1-/- hTDP1 cells, no CPT, ATP luminescence, 48 h. Potency, µM (series often up to 46.2 µM), for inactives: at the highest dose activity change, negative = growth inhibition, most hits filed as inhibitors. hit rate 15% among 420,000; note: nearly all actives have a fitted effect of over 55% in size
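Camptothecin absent (DMSO only). Human TDP1-complemented DT40 knockout cells, 400 cells/well, 37 °C for minimum 48 hr; ATP measured via CellTiter-Glo, 30 min dark incubation, luminescence.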
TDP1 inh = TDP1 (human) enzyme inhibition; Q9NUW8; recombinant TDP1, AlphaScreen DNA substrate cleavage; Potency, µM (series often up to 130 µM), without a hit: top-dose activity change, negative = inhibition, hits mostly inhibitors; hit rate 0.28% among 350,000; AID 485290; note: nearly all actives have a fitted effect of over 40% in size
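Enzyme-compound mixtures sat 15 min at room temperature, followed by a 5 min reaction with 15 nM final substrate and 10 min with AlphaScreen beads. Recombinant human Tdp1 was used at 1 nM final.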
* = called active by the depositor; u = inconclusive; x = no result shown; [ ] = another dose, or the depositor's remark. Calls come from the whole dose curve; as a rule, active = well fitted curve in the direction sought with a large enough effect; inconclusive = small, poorly fitted or top-dose-only effect, or another doubt; inactive = no such curve, though single readings can be large; an effect the other way counts as inactive or inconclusive. % is set by controls: 0 for no effect and ±100 for the full control effect; potency is the fitted concentration of half-maximal effect.

SMILES	DT40 TDP1 CPT	VDR inh	PLK1 PBD block	GCN5L2 inh	DT40 TDP1 no CPT	TDP1 inh
CN(C(=O)c1cc2c(=O)oc3ccccc3c2s1)c1ccc(F)cc1	-3%	-13%	x	1%	-19%	6%
O=C(NCC(c1cccnc1)N1CCN(c2ccc(F)cc2)CC1)c1ccc(F)cc1 (stereo not given)	u	-7%	-4%	-7%	16µM*	-2%
COc1ccc2nc(/N=C\N(C)C)sc2c1	-13%	1%	-15%	u	-2%	-3%
CCOc1ncccc1C(=O)Nc1cc(S(=O)(=O)N2CCCCC2)ccc1Cl	-21%	-12%	-1%	-14%	-25%	1%
O=C(NCCS(=O)(=O)N1CCCC1)c1ccccc1	3%	18%	-5%	1%	-14%	x
Cc1cc(CNC(=O)COc2cc(F)ccc2[N+](=O)[O-])c2ccccc2n1	12µM*	5%	0%	-4%	12µM*	3%
CNc1nc(N)c([N+](=O)[O-])c(N2CCCCCC2)n1	0%	8%	-6%	-5%	16%	x
CC1(C)COC(c2ccc(F)c([N+](=O)[O-])c2)=N1	16µM*	-24%	-15%	32%	16µM*	-6%
CO/N=C/c1ccc(Sc2ccccc2)c([N+](=O)[O-])c1	5%	3%	-4%	-6%	u	10%
COc1cc(C(=O)NC2CCCc3ccccc32)cc(OC)c1C (stereo not given)	u	-5%	2%	-4%	u	0%
Fc1ccc(-n2ncc3c(N4CCCCCC4)ncnc32)cc1	12µM*	-2%	x	-9%	u	3%
COC(=O)c1cc(NC(=S)Nc2cc(Cl)cc(Cl)c2)cc(C(=O)OC)c1	18µM*	0%	-18%	0%	u	0%
Cc1ccc(O)c(C(=O)c2cc(C#N)c(=O)n(CC3CCCO3)c2)c1 (stereo not given)	15µM*	0%	-10%	-1%	21µM*	7%
CC(=O)Nc1ccc(N=C(C2=C(O)c3ccccc3C2=O)c2ccccc2)cc1	3.3µM*	3%	u	-1%	u	8%
Cc1ccc2oc(-c3ccc(Cl)c(NC(=O)c4cc5ccccc5o4)c3)nc2c1	8%	-15%	x	0%	-15%	x
O=C(CCc1nc(-c2ccc(F)cc2)no1)Nc1cccc(C(=O)NC2CC2)c1	u	-6%	-6%	-2%	16µM*	-2%
O=C(NCCc1nc2ccccc2n1CCCOc1ccccc1)C1CCCCC1	10µM*	-10%	x	x	11µM*	1%
Cc1cccc(NC(=O)c2cc(N3CCOCC3)nc3ccccc23)c1	12µM*	13%	-3%	-8%	u	-1%
Cc1nc(N2CCN(c3ccccn3)CC2)c2c(C)c(C(=O)Nc3ccccc3F)sc2n1	u	-15%	-2%	-6%	16µM*	3%
O=C(CSc1nc(N2CCCCC2)nc(N2CCCCC2)n1)N1CCN(c2ccccc2)CC1	23µM*	-10%	-10%	-10%	16µM*	1%
CC[C@H](C)[C@H](NC(=O)[C@H](Cc1ccccc1)NC(=O)[C@H](CC(C)C)NC(=O)[C@H](CCSC)NC(=O)[C@H](CCC(=O)O)NC(=O)[C@H](CCC(=O)O)NC(=O)[C@H](CC(=O)O)NC(=O)[C@H](CO)NC(=O)[C@@H]1CCCN1C(=O)[C@H](CCCCN)NC(=O)[C@@H](N)[C@@H](C)O)C(=O)N[C@@H](Cc1ccc(O)cc1)C(=O)NCC(=O)N[C@@H](Cc1cnc[nH]1)C(=O)N[C@@H](Cc1ccc(O)cc1)C(=O)N[C@@H](CCCCN)C(=O)N[C@@H](CCC(N)=O)C(=O)N[C@@H](C)C(=O)N[C@H](C(=O)N[C@H](C(=O)NCC(=O)N[C@@H](CC(=O)O)C(=O)N[C@H](C(=O)N[C@@H](CC(N)=O)C(=O)N[C@H](C(=O)N[C@@H](CCC(=O)O)C(=O)N[C@@H](CCCNC(=N)N)C(=O)N1CCC[C@H]1C(=O)NCC(=O)N[C@@H](CCSC)C(=O)N[C@@H](CC(C)C)C(=O)N[C@@H](CC(=O)O)C(=O)N[C@@H](Cc1ccccc1)C(=O)N[C@H](C(=O)O)[C@@H](C)O)[C@@H](C)O)[C@@H](C)CC)C(C)C)[C@@H](C)O	x	2%	x	8%	x	8%
c1ccc(-c2nc3nc4ccccc4nc3n2Cc2ccco2)cc1	u	-27%	-14%	-16%	22µM*	-5%
Cc1ccc(-c2nnc(Nc3ccc(Br)cc3)c3ccccc23)cc1S(=O)(=O)NCC1CCCO1 (stereo not given)	16µM*	-18%	x	-5%	4.1µM*	x

High-throughput results: PubChem BioAssay, National Center for Advancing Translational Sciences (NCATS)
